From the supplement of paper PMC10412459

Tested on: K562 SF3B1 K700E vs K562 SF3B1 WT
Assay: surviving fraction ratio K562 SF3B1 K700E / K562 SF3B1 WT (each relative to DMSO); higher = less selective killing of SF3B1 K700E cells
Conditions: 5 days
Method: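 Drug-sensitivity screen of an in-house 80-compound library in isogenic K562 SF3B1 K700E versus SF3B1 WT cells. 250 cells/well in 384-well plates were exposed 24 h after seeding to 0.5-1000 nM compound for 5 days, and viability was read by CellTiter-Glo. Surviving fraction is relative to DMSO, and the value is the ratio of surviving fraction in K700E to WT cells; the paper calls ratio <0.6 with P<0.01 selective.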

CNC(=O)c1ccc(N2C(=S)N(c3ccc(C#N)c(C(F)(F)F)c3)C(=O)C2(C)C)cc1F was tested, and the “surviving fraction ratio K562 SF3B1 K700E / K562 SF3B1 WT” value (0.5nM) was 0.896, the “surviving fraction ratio K562 SF3B1 K700E / K562 SF3B1 WT” value (1nM) was 0.933 and the “surviving fraction ratio K562 SF3B1 K700E / K562 SF3B1 WT” value (5nM) was 0.864. For the same molecule, the “surviving fraction ratio K562 SF3B1 K700E / K562 SF3B1 WT” value (10nM) was 1.07, the “surviving fraction ratio K562 SF3B1 K700E / K562 SF3B1 WT” value (50nM) was 0.871 and the “surviving fraction ratio K562 SF3B1 K700E / K562 SF3B1 WT” value (100nM) was 0.847. The “surviving fraction ratio K562 SF3B1 K700E / K562 SF3B1 WT” value (500nM) was 0.769 and the “surviving fraction ratio K562 SF3B1 K700E / K562 SF3B1 WT” value (1000nM) was 0.98.
For Cn1c(=O)n(-c2ccc(C(C)(C)C#N)cc2)c2c3cc(-c4cnc5ccccc5c4)ccc3ncc21, the “surviving fraction ratio K562 SF3B1 K700E / K562 SF3B1 WT” value (0.5nM) was 0.991, the “surviving fraction ratio K562 SF3B1 K700E / K562 SF3B1 WT” value (1nM) was 0.985 and the “surviving fraction ratio K562 SF3B1 K700E / K562 SF3B1 WT” value (5nM) was 0.8. For the same molecule, the “surviving fraction ratio K562 SF3B1 K700E / K562 SF3B1 WT” value (10nM) was 0.854, the “surviving fraction ratio K562 SF3B1 K700E / K562 SF3B1 WT” value (50nM) was 0.811 and the “surviving fraction ratio K562 SF3B1 K700E / K562 SF3B1 WT” value (100nM) was 0.838. For the same molecule, the “surviving fraction ratio K562 SF3B1 K700E / K562 SF3B1 WT” value (500nM) was 1.28 and the “surviving fraction ratio K562 SF3B1 K700E / K562 SF3B1 WT” value (1000nM) was 1.45.
CN1CCN(c2nc(C3=C(c4c[nH]c5ccccc45)C(=O)NC3=O)c3ccccc3n2)CC1 [Sotrastaurin/AEB071] was tested, and the “surviving fraction ratio K562 SF3B1 K700E / K562 SF3B1 WT” value (0.5nM) was 0.816, the “surviving fraction ratio K562 SF3B1 K700E / K562 SF3B1 WT” value (1nM) was 0.804 and the “surviving fraction ratio K562 SF3B1 K700E / K562 SF3B1 WT” value (5nM) was 0.847. The “surviving fraction ratio K562 SF3B1 K700E / K562 SF3B1 WT” value (10nM) was 0.854, the “surviving fraction ratio K562 SF3B1 K700E / K562 SF3B1 WT” value (50nM) was 0.889 and the “surviving fraction ratio K562 SF3B1 K700E / K562 SF3B1 WT” value (100nM) was 0.979. The “surviving fraction ratio K562 SF3B1 K700E / K562 SF3B1 WT” value (500nM) was 0.955 and the “surviving fraction ratio K562 SF3B1 K700E / K562 SF3B1 WT” value (1000nM) was 0.896.
With CCCS(=O)(=O)Nc1ccc(F)c(C(=O)c2c[nH]c3ncc(Cl)cc23)c1F the “surviving fraction ratio K562 SF3B1 K700E / K562 SF3B1 WT” value (0.5nM) was 1.33, the “surviving fraction ratio K562 SF3B1 K700E / K562 SF3B1 WT” value (1nM) was 1.07 and the “surviving fraction ratio K562 SF3B1 K700E / K562 SF3B1 WT” value (5nM) was 1.13. The “surviving fraction ratio K562 SF3B1 K700E / K562 SF3B1 WT” value (10nM) was 0.874, the “surviving fraction ratio K562 SF3B1 K700E / K562 SF3B1 WT” value (50nM) was 1.13 and the “surviving fraction ratio K562 SF3B1 K700E / K562 SF3B1 WT” value (100nM) was 0.998. For the same molecule, the “surviving fraction ratio K562 SF3B1 K700E / K562 SF3B1 WT” value (500nM) was 1.1 and the “surviving fraction ratio K562 SF3B1 K700E / K562 SF3B1 WT” value (1000nM) was 1.06.
With CC1(C)CC(=O)c2c(C(F)(F)F)nn(-c3ccc(C(N)=O)c(N[C@H]4CC[C@H](OC(=O)CN)CC4)c3)c2C1 the “surviving fraction ratio K562 SF3B1 K700E / K562 SF3B1 WT” value (0.5nM) was 0.983, the “surviving fraction ratio K562 SF3B1 K700E / K562 SF3B1 WT” value (1nM) was 0.972 and the “surviving fraction ratio K562 SF3B1 K700E / K562 SF3B1 WT” value (5nM) was 0.763. The “surviving fraction ratio K562 SF3B1 K700E / K562 SF3B1 WT” value (10nM) was 0.719, the “surviving fraction ratio K562 SF3B1 K700E / K562 SF3B1 WT” value (50nM) was 1.18 and the “surviving fraction ratio K562 SF3B1 K700E / K562 SF3B1 WT” value (100nM) was 2.16. The “surviving fraction ratio K562 SF3B1 K700E / K562 SF3B1 WT” value (500nM) was 1.09 and the “surviving fraction ratio K562 SF3B1 K700E / K562 SF3B1 WT” value (1000nM) was 1.16.
